# Most compounds without a hit are left out; they make up all but 2.8% or so of the library.
# PAFAH1B2 inh: PAFAH1B2 enzyme inhibitors, primary screen, biochemical, fluorescence polarization, human. Platelet-activating factor acetylhydrolase IB subunit alpha2 (Homo sapiens), P68402. recombinant PAFAH1B2, FP-rhodamine activity probe. inhibition, % at 3.39 µM. actives 1.2% (n = 340,000). AID 492953, 2010;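 active = inhibition above the mean of all tested compounds plus 3 SD, cut at about 24% in these data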;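 also: 0% = enzyme with DMSO and 100% = wells lacking PAFAH1B2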
# Target sequence (P68402 whole entry, looked up): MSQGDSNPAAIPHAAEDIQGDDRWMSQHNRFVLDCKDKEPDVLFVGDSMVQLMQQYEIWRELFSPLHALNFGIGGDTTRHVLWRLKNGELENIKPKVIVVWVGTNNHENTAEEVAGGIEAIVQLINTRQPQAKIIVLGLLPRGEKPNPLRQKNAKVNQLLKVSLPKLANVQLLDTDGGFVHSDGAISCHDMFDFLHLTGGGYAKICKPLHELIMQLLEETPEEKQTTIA
# PAFAH2 FP inh: PAFAH2 enzyme inhibitors, primary screen, biochemical, fluorescence polarization, human | inhibition, % at 3.39 µM | Platelet-activating factor acetylhydrolase 2, cytoplasmic (Homo sapiens), Q99487 | actives 0.99% (n = 340,000) | recombinant PAFAH2, FP-rhodamine activity probe;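 active = inhibition above the mean over all tested compounds plus 3 SD, cut at about 30% in these data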;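 also: inhibitors block probe labeling of enzyme so polarization drops; 0% = enzyme with DMSO and 100% = wells lacking PAFAH2 protein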
# PAFAH1B3 FP inh: PAFAH1B3 enzyme inhibitors, primary screen, biochemical, fluorescence polarization, human | Platelet-activating factor acetylhydrolase IB subunit alpha1 (Homo sapiens), Q15102 | recombinant PAFAH1B3, FP-rhodamine probe | inhibition, % at 3.39 µM | actives 0.28% (n = 340,000) | AID 492972, 2010;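 active = inhibition above the screen-wide average of all tested compounds plus 3 SD, cut at about 25% in these data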;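 also: 0% = enzyme with DMSO only and 100% = wells lacking PAFAH1B3 protein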
# pPAFAH FP inh: pPAFAH enzyme inhibitors, primary screen, biochemical, fluorescence polarization, human; actives 1.5% (n = 330,000); recombinant pPAFAH, FP-rhodamine probe fluorescence polarization; inhibition, % at 3.39 µM; Platelet-activating factor acetylhydrolase (Homo sapiens), Q13093;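 active = inhibition above the mean inhibition across the screen plus 3 SD, cut at about 25% in these data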;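 also: inhibitors block binding of the rhodamine activity-based probe so polarization drops; 0% = enzyme with DMSO and 100% = wells lacking pPAFAH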
# Fam108B counter: mouse Fam108B serine hydrolase inhibitors, primary screen, counter-screen for RBBP9 inhibitor project, biochemical, fluorescence polarization; actives 0.33% (n = 300,000); AID 1947, 2009; recombinant Fam108B, FP-Rh probe fluorescence polarization; inhibition, % at 9.51 µM;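 active = inhibition above the screen mean inhibition plus 3 SD, computed separately per campaign, cut at about 18% in these data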;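 also: inhibitors lower polarization as less probe binds the enzyme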
# PME-1 primary: PME-1 inhibitors via competitive probe labeling, primary screen, biochemical, fluorescence polarization, FP-Rh probe, HTS. inhibition, % at 5.9 µM. Protein phosphatase methylesterase 1 (Homo sapiens), Q9Y570. recombinant PME-1. AID 2130, 2009. actives 0.53% (n = 320,000);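 active = inhibition above the campaign mean of all compounds plus 3 SD, cut at about 26% in these data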;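 also: competitive labeling of PME-1 active site by serine hydrolase directed probe; 0% = PME-1 with DMSO and 100% = wells lacking PME-1 enzyme; inhibitors block probe labeling so polarization falls and inhibition rises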
# Target sequence (Q9Y570 whole entry, looked up): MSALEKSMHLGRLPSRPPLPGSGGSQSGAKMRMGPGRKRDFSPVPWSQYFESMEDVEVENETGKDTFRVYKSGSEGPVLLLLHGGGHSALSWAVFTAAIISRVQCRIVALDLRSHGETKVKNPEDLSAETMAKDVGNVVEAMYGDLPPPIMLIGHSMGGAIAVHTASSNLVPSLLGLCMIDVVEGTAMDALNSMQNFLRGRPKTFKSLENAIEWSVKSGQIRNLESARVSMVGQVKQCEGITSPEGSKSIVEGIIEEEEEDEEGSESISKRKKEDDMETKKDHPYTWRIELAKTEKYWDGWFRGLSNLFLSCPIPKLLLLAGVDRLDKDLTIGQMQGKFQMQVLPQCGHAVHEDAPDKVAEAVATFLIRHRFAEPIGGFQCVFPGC
# * hit, by the source's call; . = no result shown.
SMILES,PAFAH1B2 inh,PAFAH2 FP inh,PAFAH1B3 FP inh,pPAFAH FP inh,Fam108B counter,PME-1 primary
Cc1ccc(F)cc1NC(=O)/C=C/c1ccc(S(=O)(=O)N2CCOCC2)cc1,1.3,-5.3,5.5,3.3,.,.
CCOc1ccc(C(C(=O)NCC2CCCO2)N(C(=O)c2snc(C(N)=O)c2N)c2ccc3c(c2)OCCO3)cc1 (centres undefined),1.3,-1.6,-2.0,2.6,0.1,2.6
COc1ccc(C(=O)Nc2ccc(NC(=O)c3ccccc3)cc2)cc1S(=O)(=O)N1CCOCC1,0.0,-6.9,-3.0,4.8,-3.4,-8.3
CSc1ccc(CCNC(=O)c2ccc(CS(=O)Cc3ccc(Cl)cc3)o2)cc1 (centres undefined),6.4,-2.2,3.8,29.9*,3.0,-2.2
CC(=O)OC[C@]12CC[C@H]3[C@@](C)(CC[C@H]4C(C)(C)CCC[C@]34C)[C@@H]1C[C@H](C1=CC(=O)O[C@@H]1OC(C)=O)O2,.,.,.,44.9*,.,.
O=C(Nc1cccc(C(F)(F)F)c1)C12CC3CC(CC(C3)C1)C2,3.7,4.5,-8.1,1.4,-3.6,-2.6
CC(=O)Nc1ccc(S(=O)(=O)c2ccc(C)cc2)cc1,25.1*,7.4,14.2,-2.8,0.1,2.7
Clc1ccc(OCCSCc2nc3ccccc3[nH]2)cc1,31.1*,-0.1,0.5,7.4,-3.0,4.9
N#Cc1c(Nc2ccccc2)c(/C=N/NCCO)c[nH]c1=O,-4.6,1.0,0.3,26.4*,-0.9,-6.3
Nc1nnc(CC(=O)N/N=C/c2ccccc2OCc2ccc(F)cc2)s1,.,.,.,7.2,-1.7,-5.0
O=C1NN(c2ccccc2)C(=O)/C1=C/c1ccc(-c2ccc(Cl)c(C(=O)O)c2)o1,6.8,16.5,22.9,.,.,.
CS(=O)(=O)N(CC(=O)N1CCN(c2ccccc2)CC1)Cc1ccc(Cl)cc1,24.8*,2.0,-5.4,3.8,3.2,-2.6
Cc1ccc(S(=O)(=O)N(C)C)cc1NC(=O)C1CCCN(C(=O)c2ccc(Cl)cc2)C1 (centres undefined),-4.6,1.5,11.7,3.1,0.4,4.5
COc1cc(C(=O)O/N=C(\N)Cc2ccc([N+](=O)[O-])cc2)cc(OC)c1OC,.,.,.,7.9,0.8,0.6
CNC(=O)c1[nH]cnc1C(=O)Nc1ccc(OC)cc1,-3.9,-3.9,5.4,4.9,-3.8,-4.2
C=CCN=c1scc(C)n1/N=C/c1ccc(O)c(O)c1,6.1,9.6,11.8,34.2*,1.5,-3.3
Cc1nn(-c2ccccc2)c(Cl)c1/C=N/NC(=O)c1ccccc1NS(=O)(=O)c1cccs1,0.6,-3.7,7.6,32.7*,-3.5,9.8
CCN(CC)S(=O)(=O)c1ccc(Cc2ncc(C(F)(F)F)cc2Cl)s1,3.4,3.4,-2.7,10.9,-6.0,-4.2
COc1ccc(O)c(C(=O)c2coc(=N)c(C(=O)Nc3ccc(SC(F)F)cc3)c2)c1,3.3,0.2,9.7,6.4,-1.1,3.0
Cc1cc(SCC2=NNC(=O)C2)c(Cl)cc1Cl,4.4,-6.6,9.7,28.0*,3.5,2.7
Cc1ccc(S(=O)(=O)Nc2ccccc2-c2ccccc2NS(=O)(=O)c2ccc(C)cc2)cc1,58.8*,10.2,-6.2,25.2*,4.1,5.0
COCCN(C(=O)c1ccc(OCC(C)C)cc1)c1c(N)n(Cc2ccccc2)c(=O)[nH]c1=O,-0.2,-14.1,-9.9,31.0*,0.9,5.8
CC1CCc2cc(F)ccc2N1C(=O)c1cccnc1 (centres undefined),8.6,5.4,2.8,-4.7,3.0,-6.8
Cc1ccc(S(=O)(=O)N2CCC(C(=O)Nc3ccc(N4CCOCC4)cc3)CC2)cc1C,0.5,-8.3,3.1,.,.,.
Cc1cccc(C(=O)OCC(=O)NC2CCCCCCC2)c1,7.7,91.5*,6.0,29.4*,.,6.8
SMILES,PAFAH1B2 inh,PAFAH2 FP inh,PAFAH1B3 FP inh,pPAFAH FP inh,Fam108B counter,PME-1 primary
O=C(Cc1ccc(F)cc1)NC1CCS(=O)(=O)C1 (centres undefined),2.7,-5.1,-3.9,-1.3,2.8,-0.6
Cc1cc(C)c(C#N)c(SCCS(=O)(=O)c2ccc(C(C)(C)C)cc2)n1,-0.5,0.7,-0.3,-1.6,0.1,-2.1
CCCCn1c(CCC(=O)O)ccc1-c1cccs1,9.6,4.4,-1.8,28.0*,2.8,0.8
CC1CN2C(c3ccc(Cl)cc3)=CSC2=N1 (centres undefined),-4.8,-1.1,-1.5,-8.8,-8.8,-10.7
COC(=O)C(=C/C=C/N1CCOCC1)C(=O)OC,.,.,.,25.3*,5.9,7.2
Cc1ccc([N+](=O)[O-])cc1-c1ccc(/C=C(\C#N)c2[nH]nc(N)c2C#N)o1,2.2,22.0,4.6,30.0*,0.0,-4.6
CN(C)c1ccc(CNC(=O)CN(C)S(=O)(=O)c2cccc3cccnc23)cc1,0.7,6.3,7.4,-5.2,-1.8,33.3*
Cc1cc(C)c2c(CC(=O)N(CCC#N)Cc3cccnc3)coc2c1,2.7,3.2,0.5,5.4,-1.3,1.6
O=C(CN1CCN(c2cccc(Cl)c2)CC1)c1ccc(O)cc1O,2.6,1.7,6.4,9.5,-1.6,12.2
Oc1ccc(/C=C/c2ccc3cccc(O)c3n2)cc1Br,8.2,6.5,24.2,17.6,8.2,31.0*
Nc1nc2ccccc2n1/N=C/c1ccc2c(c1)OCO2,.,.,.,6.5,4.4,12.0
O=C(/C=C/c1ccccc1)NCCSc1ccc(Cl)cc1,28.8*,2.2,3.9,1.7,-7.0,-8.4
O=C1N(c2ccccc2)C(c2ccccc2)C12CCCCC2 (centres undefined),32.3*,-0.5,9.7,-0.3,.,.
Cc1ccc(SC(C)c2nc(-c3cccnc3)no2)cc1 (centres undefined),26.5*,-0.1,8.1,-2.0,1.0,-4.7
O=C(/C=C/c1ccc(Cl)c(C(F)(F)F)c1)N1CCN(c2ccccn2)CC1,2.0,39.6*,2.8,29.0*,-2.0,-3.7
O=C1CC(c2ccc(S(=O)(=O)NCc3ccccc3)cc2)CN1 (centres undefined),2.6,-4.4,-3.4,-3.9,-2.8,2.1
Cc1nc2scc(-c3ccccc3)c2c(=O)n1N,-2.9,1.4,6.7,3.7,-3.3,-5.9
COc1ccc(Cl)cc1NC(=O)CN1CCC(n2nnc3ccccc32)CC1,0.7,-5.5,3.7,25.3*,1.6,2.0
Cc1cccc(NC(=S)NCC(C)CSc2ccc(Cl)cc2)c1 (centres undefined),10.1,-8.3,2.0,-10.1,-38.6,-34.1
COc1ccc(F)cc1CN1CCN(C(=O)c2ccc(S(=O)(=O)N3CCCCCC3)cc2)CC1,3.2,3.8,1.6,.,.,.

# Bioassay records as filed in PubChem.
